Only some compounds are listed: those with a hit (about 1.3% of all), similar ones and a draw of the others.
proKLK7 act = activates the human kallikrein-7 zymogen; purified proKLK7, EDANS-DABCYL substrate fluorescence; 100% is mature enzyme control, 0% vehicle; AID 652039; activation, % at 7 µM; P49862; 370,000 compounds, 0.9% hits;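 active = activation above the mean of all tested compounds plus 3 SD, computed per campaign excluding outliers beyond control limits, cut at about 13% in these data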
Target sequence (P49862 whole entry, looked up): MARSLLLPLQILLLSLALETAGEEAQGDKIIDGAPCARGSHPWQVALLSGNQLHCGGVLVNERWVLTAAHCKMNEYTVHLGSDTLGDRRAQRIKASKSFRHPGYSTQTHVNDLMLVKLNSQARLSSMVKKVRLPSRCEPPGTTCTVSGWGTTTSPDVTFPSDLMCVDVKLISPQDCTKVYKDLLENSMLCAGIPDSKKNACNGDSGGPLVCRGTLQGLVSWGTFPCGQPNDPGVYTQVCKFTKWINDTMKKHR
GC-A act = GC-A (human) enzyme activation | P16066 | HEK293 GC-A cells, cGMP TR-FRET, EC30 ANP; 0% at EC30 ANP, 100% saturating ANP | activation, % at 10 µM | 370,000 compounds, 0.14% hits | AID 1671463; in the data active = activation above about 40%
HIF activator = HIF pathway transcriptional activation. AID 1910. U2OS HRE-luciferase reporter, luminescence; normalized: DMSO 0%, desferrioxamine 100%. activation, % at 7.5 µM (by protocol). 300,000 compounds, 0.32% hits;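 active = mean activation of at least 10% of the iron chelator positive control signal, with at least half of replicates also reaching 10%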
NPR2 activator = GC-B (human) receptor activation. HEK293-GC-B cells, CNP EC30, cGMP TR-FRET; 0% at EC30 CNP, 100% saturating CNP. activation, % at 10 µM. 370,000 compounds, 0.11% hits. AID 1920062;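 active = activation at 10 µM reaching about 35% in either raw or pattern-adjusted values, limit read from the data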
proKLK7 act conf = confirmation of human kallikrein-7 zymogen activators; shares compounds with proKLK7 act; purified proKLK7, EDANS-DABCYL substrate fluorescence; scaled: vehicle 0, mature enzyme 100; activation, % at 7 µM; 3,200 compounds, 68% hits; AID 686949;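 active = activation, as change over the incubation, above the mean of all tested compounds plus 3 SD, cut at about 13% in these data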
EDANS interfere = counter-screen for kallikrein-7 activators: EDANS-DABCYL optical interference; 3,200 compounds, 80% hits; shares compounds with proKLK7 act; activation, % at 7 µM; EDANS-DABCYL substrate fluorescence interference, no enzyme, 4 h; solvent 0%, active enzyme control 100%;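 active = activation above the all-compound mean plus 3 SD, ignoring values outside control-based bounds, cut at about 4.8% in these data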;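 also: value is the 4 h activation minus the activation read at time zero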
K7 EDANS ctr = EDANS fluorescence interference in dose response, no enzyme; shares compounds with proKLK7 act; EDANS-DABCYL peptide fluorescence interference; EC50, µM; 250 compounds, 20% hits; AID 720493;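 active = compounds that raise the fluorescence signal in this interference counterscreen, with EC50 at or below 10 µM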;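 also: intact quenched peptide substrate alone read at 355 nm excitation and 520 nm emission; signal is fluorescence gain from T0 to T4 after four hours at room temperature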
Starred values were filed as active, the others as inactive; . = not tested or not shown.

SMILES	proKLK7 act	GC-A act	HIF activator	NPR2 activator	proKLK7 act conf	EDANS interfere	others
CCN(CC)CCn1c2ccccc2c2cnc(N)c(C#N)c21	17.5*	-3.6	24.9*	-4.8	7.0	3.0
COC(=O)[C@]12C[C@H](CC(=O)N3CCSCC3)C(=O)N(CCc3ccc(OC)c(OC)c3)C1=C[C@H](C(C)(C)C)O[C@@H]2C	-0.2	-3.9	.	2.1	.	.
Cc1ccc(NC(=O)CSc2nc(C)cc(=O)[nH]2)c(C)c1	0.2	2.4	.	-4.1	.	.
COc1ccc2nc(NC(=O)c3cccs3)sc2c1	25.5*	4.6	21.4*	-11.3	1.6	1.3
CCOC(=O)c1cc2c(=O)n3ccccc3nc2n(CC2CCCO2)c1=NC(=O)/C=C/c1ccccc1 (stereo not given)	92.2*	1.0	-0.4	-6.8	16.1*	1.0	K7 EDANS ctr=>69.5
CC(=O)c1ccc(Nc2c3c(c(C#N)c4nc5ccccc5n24)CCC3)cc1	.	.	0.2	.	.	.
CC[C@H]1/C(=C/c2ccccc2)N2C(=O)C[C@H](c3ccccc3)N=C2N1C	.	-5.8	.	-14.5	.	.
CCCCc1cc(=O)oc2c(CN(C)C)c(O)c(Cl)cc12	66.9*	8.2	0.0	-1.7	64.8*	85.9*
Nc1ccc(-c2ncc(-c3ccccc3)o2)cc1	21.3*	-12.2	-1.0	-10.7	6.6	3.2
CNc1cncc(-c2cccc(C(=O)NC3CC3)c2)n1	54.4*	2.2	.	-2.5	47.2*	55.0*
COc1ccc(OC)c(C2NC(=O)NC(C)=C2C(=O)OC2CCCCC2)c1 (stereo not given)	18.6*	-19.6	-1.2	-14.2	-2.4	0.7
CCCCn1c(=NC(=O)c2ccco2)c(C(=O)OCC)cc2c(=O)n3ccccc3nc21	50.0*	7.4	0.5	-8.2	21.0*	21.4*
O=C(O)COc1ccc2nsnc2c1Cl	19.5*	-13.3	0.6	-22.0	26.8*	23.7*
CCOc1ccc(-n2c(SCC(=O)Nc3cc4oc5ccccc5c4cc3OC)nnc2-c2cccc(Cl)c2)cc1	0.5	1.3	.	1.5	.	.
CN(C(=O)c1cc2c(s1)-c1ccccc1S(=O)(=O)C2)c1ccccc1	0.6	-2.8	0.5	-4.2	.	.
Cc1ccc2nc3nc(NCC4CCCO4)c(C(=O)NC4CCCC4)cc3c(=O)n2c1 (stereo not given)	24.5*	8.4	0.1	-0.9	-3.0	-10.8
O=C(c1cc(C2CC2)on1)N(C1CCCCC1)C1CCCCC1	0.4	-6.7	.	-2.3	.	.
CC(C)c1ccc(NC(=O)CCc2ccccc2)cc1	0.0	2.0	12.1*	0.4	.	.
Cc1ccc(C2NC(=O)c3ccccc3N2)c(C)c1 (stereo not given)	32.0*	1.7	.	-1.7	28.7*	26.2*
COc1ccc2c(CC(=O)N[C@@H](Cc3ccccc3)C(=O)O)cc(=O)oc2c1C	6.5	-1.4	2.3	5.0	.	.
COCCCNC(=O)C[C@H]1C[C@H](C(=O)N2CCOCC2)[C@@]2(CCC3CCCC3)c3[nH]c4cc(-c5ccco5)ccc4c3CCN2C1=O	23.2*	-3.1	.	7.3	12.6*	17.6*
C=CCN(Cc1ccc(OC)cc1OC)C(C#CCCCC)c1ccccc1 (stereo not given)	.	-1.6	.	-7.2	.	.
O=C(CCc1ccccc1)Nc1ccncc1	-0.5	1.8	0.1	3.4	.	.
CN(C)c1ccc(Cn2c(=O)n(Cc3ccc(C(=O)NCC4COC4)cc3)c(=O)c3ccccc32)cc1	0.3	-8.3	.	5.3	.	.
CC(=O)Nc1ccc(NC(=O)c2cc(=O)c3ccc(C)cc3o2)cc1	15.3*	-1.5	-0.8	-0.6	0.2	0.5
SMILES	proKLK7 act	GC-A act	HIF activator	NPR2 activator	proKLK7 act conf	EDANS interfere	others
c1cc2c3c(cccc3c1)C(N1CCCCC1)=N2	.	.	0.3	.	.	.
Cc1ccc(NC(=O)C2CCCN2S(=O)(=O)c2cccnc2)c(C)c1 (stereo not given)	-0.5	4.5	.	-5.5	.	.
CC(C)(C)c1ccc(-c2nnc(SCC(=O)Nc3ccccc3-c3ccccc3)n2Cc2ccco2)cc1	0.4	-0.7	.	10.0	.	.
CC(C)CNC(=O)COC(=O)c1cc(Cl)cc(Cl)c1N	21.3*	-7.1	0.0	-3.1	-9.0	-16.4
CC(C)N1CCCCC(NC(=O)c2cccc(C(F)(F)F)c2)C1=O (stereo not given)	-0.6	1.4	.	-2.1	.	.
COc1ccccc1C(=O)CSc1nnc(-c2ccncc2)n1-c1ccc(Cl)cc1	0.8	-9.3	.	-10.0	.	.
O=C(Nc1c(-c2ccc(C(F)(F)F)cc2)nc2ncccn12)c1ccccc1	1.8	0.0	.	1.3	.	.
Cc1nn2cc(-c3ccccc3)nc2[nH]c1=O	49.2*	15.4	0.1	-1.8	74.4*	79.7*
CC(=O)Nc1cc(-c2ccccc2N(C)C)cn2c(-c3ccc(S(C)(=O)=O)cc3)cnc12	13.2*	7.4	.	-8.1	10.1	11.2*
CN1CCC(N[C@@H](Cc2ccccc2)C(=O)NCC(c2ccccc2)c2ccccc2)(C(=O)NC2CCCCC2)CC1	.	-26.2	.	-18.3	.	.
COc1ccc(Oc2c(Br)cnn(Cc3cccc4ccccc34)c2=O)cc1	0.2	-23.9	.	-15.5	.	.
CC1=C(C#N)C(c2ccc(O)cc2)C2=C(CC(C)(C)CC2=O)N1 (stereo not given)	5.3	-3.2	2.3	-1.0	.	.
Cc1cc(=O)oc2c3c(cc(OCC(=O)N4CCC(C(=O)O)CC4)c12)OC(C)(C)CC3	47.5*	3.7	-0.1	-4.1	64.6*	60.8*
CCN1CCN(c2cc3c(cc2F)c(=O)c(S(=O)(=O)c2ccccc2)cn3C)CC1	12.6*	16.9	0.2	11.7	2.7	2.6
CC(=O)Nc1ccc(-c2cc(C(=O)O)c3ccc(C)cc3n2)cc1	17.1*	-2.5	0.3	-6.0	17.3*	27.5*
COC(=O)c1cc(C)nc2c1C(=O)C(=O)C=C2N1CCOCC1	0.2	-0.2	-1.6	-1.2	.	.
O=c1ccc2cc3c4c(c2o1)CCCN4CCC3	88.8*	7.8	-2.5	1.1	66.5*	73.2*
O=C1C(=O)N(Cc2ccc(-c3ccc(F)nc3)cc2)c2ccc(OC(F)(F)F)cc21	.	-21.6	.	-20.6	.	.
CC(=O)Nc1ccc(NC(=O)c2cc(=O)c3cc(C)c(C)cc3o2)cc1	0.3	1.0	0.7	-0.4	.	.

Bioassay records: PubChem, several laboratories
